This note sets out measurements from PubChem BioAssay (Tox21).

Structures are written as SMILES. Several values for one entry are separate records, joined by “and”; a condition that tells them apart may be missing. Equal entries are not always repeated. Inconclusive results are not listed. More than one record can exist for a structure, and the calls need not agree. Activity calls are given as the source filed them. Unless noted, the call rests on the fitted dose curve; in most records, active means well fitted curve in the direction sought with a large enough effect in the repeat runs; inconclusive means weak or mixed curves; inactive means no such curve, though single readings can be large; an effect the other way counts as inactive or inconclusive.

Experiment [1] is described as follows: qHTS assay to identify aromatase inhibitors - cell viability counter screen (AID 743084).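 Further: cells stimulated with testosterone during compound exposure; nearly all actives have a fitted effect of over 55% in size.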 Further: potency means the concentration at half of the fitted maximal effect.
For experiment [2], the target named is Aryl hydrocarbon receptor (Homo sapiens) (UniProt P35869). Put plainly: qHTS assay to identify small molecule that activate the aryl hydrocarbon receptor (AhR) signaling pathway (AID 743085). Further: nearly all actives have a fitted effect of over 15% in size. Further: potency means the concentration at half of the fitted maximal effect.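 On activation: HG2L7.5c1 human HepG2 liver cells with stably integrated DRE-driven firefly reporter; series mostly up to about 70 µM.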 The procedure, abridged:
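Luminescence (ONE-Glo) from a dioxin-responsive-element luciferase reporter in HG2L7.5c1 HepG2 cells after 24 hr compound exposure at 37C; viability measured by CellTiter-Fluor fluorescence beforehand.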

Experiment [3] can be described thus: qHTS assay to identify small molecule that activate the aryl hydrocarbon receptor (AhR) signaling pathway - cell viability counter screen (AID 743086). Further: nearly all actives have a fitted effect of over 45% in size. Further: potency means the concentration at half of the fitted maximal effect. The procedure, abridged:
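Cytotoxicity counter screen: CellTiter-Fluor signal (30 min, 37 C) in 4000 HepG2 cells/well carrying the DRE-luciferase reporter, following 24 h compound exposure at 37 C.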

A short description of experiment [4]: qHTS assay to identify small molecule antagonists of the peroxisome proliferator-activated receptor gamma (PPARg) signaling pathway - cell viability counter screen (AID 743194). Further: nearly all actives have a fitted effect of over 55% in size. Further: potency means the concentration at half of the fitted maximal effect. The procedure, abridged: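 Viability was measured as CellTiter-Glo luminescence in GeneBLAzer PPARg UAS-bla HEK293H cells. These cells had been exposed 17 h at 37 C to compounds together with rosiglitazone at 50 nM final, with the beta-lactamase readout taken in the same wells.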
(In qHTS, concentration-response curves come from the screen itself.)

The nature of experiment [5]: qHTS assay for small molecule agonists of the antioxidant response element (ARE) signaling pathway (AID 743202; active means well fitted activation curve with a large enough effect in the signal ratio in the repeat runs, not every such curve was filed as active; the % refers to the signal ratio; further: potency means the concentration at half of the fitted maximal effect). The procedure, abridged:
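After 16 hours of compound treatment at 37 C, HepG2 cells with a stably integrated ARE-driven beta-lactamase reporter were loaded 2 hours at room temperature with LiveBLAzer B/G FRET substrate and fluorescence intensity measured.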

The nature of experiment [6]: qHTS assay for small molecule agonists of the antioxidant response element (ARE) signaling pathway - cell viability counter screen (AID 743203; calls by dose curve; further: nearly all actives have a fitted effect of over 55% in size; further: potency means the concentration at half of the fitted maximal effect). The procedure, abridged:
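Measured in the same wells as the beta-lactamase ARE reporter, this read-out is CellTiter-Glo luminescence from HepG2 ARE-bla cells given compounds for 16 hrs.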

Experiment [7] can be described thus: qHTS assay for small molecule activators of the heat shock response signaling pathway - cell viability counter screen (AID 743209). Further: nearly all actives have a fitted effect of over 50% in size. Further: potency means the concentration at half of the fitted maximal effect. The procedure, abridged: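 Same-well multiplex: after 2.5 h room-temperature incubation with LiveBLAzer B/G substrate and fluorescence reading, CellTiter-Glo reagent was added to HSE-bla HeLa cells that had received compound for 5 h at 37 C; luminescence read after 30 min.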

Experiment [8] is described as follows: qHTS assay for small molecule activators of the heat shock response signaling pathway (AID 743210; active means well fitted activation curve with a large enough effect in the signal ratio in the repeat runs, with a control signal flat, not every such curve was filed as active; the % refers to the signal ratio; further: series mostly up to about 63 µM). The procedure, abridged:
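Compound exposure lasted 5 h at 37 C in HeLa cells carrying a heat-shock-element-driven beta-lactamase reporter. Read-out: fluorescence intensity after 2.5 h room-temperature loading with LiveBLAzer B/G FRET substrate.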

A short description of experiment [9]: qHTS assay to identify small molecule agonists of the peroxisome proliferator-activated receptor delta (PPARd) signaling pathway - cell viability counter screen (AID 743211). Further: nearly all actives have a fitted effect of over 55% in size. Further: potency means the concentration at half of the fitted maximal effect. The gist of the method:
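Viability was measured as CellTiter-Glo luminescence (30 min, room temperature) in the same wells as the beta-lactamase readout. GeneBLAzer PPARd UAS-bla HEK293H cells received compound after 5 h plating and were incubated 17 h at 37 C.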

Experiment [10] deals with Peroxisome proliferator-activated receptor delta (Homo sapiens) (UniProt Q03181). Put plainly: qHTS assay to identify small molecule agonists of the peroxisome proliferator-activated receptor delta (PPARd) signaling pathway (AID 743212; calls by dose curve). The gist of the method: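 Beta-lactamase reporter readout: a ratiometric FRET signal from the LiveBLAzer substrate after 2 h at room temperature. Compound exposure at 37 °C in PPARδ-bla HEK293H cells driven by an upstream activator sequence.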
Sequence of Peroxisome proliferator-activated receptor delta (Homo sapiens) (Q03181 whole entry, looked up): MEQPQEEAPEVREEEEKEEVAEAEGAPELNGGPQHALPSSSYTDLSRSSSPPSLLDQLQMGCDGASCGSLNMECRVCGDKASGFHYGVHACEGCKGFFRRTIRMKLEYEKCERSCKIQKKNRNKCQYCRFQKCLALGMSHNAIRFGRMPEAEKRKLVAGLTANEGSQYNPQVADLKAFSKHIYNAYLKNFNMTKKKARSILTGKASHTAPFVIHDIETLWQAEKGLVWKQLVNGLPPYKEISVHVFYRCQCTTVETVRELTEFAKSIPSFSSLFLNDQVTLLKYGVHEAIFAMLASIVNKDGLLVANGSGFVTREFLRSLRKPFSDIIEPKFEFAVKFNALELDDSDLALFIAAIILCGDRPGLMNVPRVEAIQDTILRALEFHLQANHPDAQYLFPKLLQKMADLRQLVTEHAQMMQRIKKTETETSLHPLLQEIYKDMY

A short description of experiment [11]: qHTS assay to identify small molecule antagonists of the peroxisome proliferator-activated receptor delta (PPARd) signaling pathway - cell viability counter screen (AID 743213). Further: nearly all actives have a fitted effect of over 50% in size. Further: potency means the concentration at half of the fitted maximal effect. The gist of the method:
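CellTiter-Glo was added to PPARd-bla HEK293H wells following 17 h compound treatment in the presence of 300 nM L165041. Luminescence was recorded after 30 min at room temperature.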

Experiment [12] is described as follows: qHTS assay to identify small molecule agonists of the farnesoid-X-receptor (FXR) signaling pathway - cell viability counter screen (AID 743218). Further: nearly all actives have a fitted effect of over 45% in size. Further: potency means the concentration at half of the fitted maximal effect. The gist of the method:
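Readout: CellTiter-Glo luminescence, 30 min RT, multiplexed after the FXR-bla FRET reading. HEK 293T FXR-UAS-bla cells received compound 5 h post-plating and were incubated 16 h at 37 C.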

Experiment [13] can be described thus: qHTS assay to identify small molecule antagonists of the farnesoid-X-receptor (FXR) signaling pathway - cell viability counter screen (AID 743221; active means well fitted cell-killing curve with a large enough effect in the repeat runs, not every such curve was filed as active; further: nearly all actives have a fitted effect of over 50% in size; further: potency means the concentration at half of the fitted maximal effect). The procedure, abridged: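 Cytotoxicity counter screen run in the FXR-bla reporter wells: HEK 293T cells exposed to compound with 50 uM (final) chenodeoxycholic acid for 16 h, 37 C, then viability measured by CellTiter-Glo luminescence after 30 min, room temperature.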

For experiment [14], the target named is Peroxisome proliferator-activated receptor gamma (Homo sapiens) (UniProt P37231). Put plainly: qHTS assay to identify small molecule agonists of the peroxisome proliferator-activated receptor gamma (PPARg) signaling pathway (AID 743094; active means well fitted activation curve with a large enough effect in the signal ratio in the repeat runs, not every such curve was filed as active; the % refers to the signal ratio). The gist of the method: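 Cell-based bla reporter, HEK293H background, PPARg-driven UAS. Pre-incubation 5 h, 37C, 5% CO2. Compound 17 h, 37C. Substrate 1 h RT; fluorescence.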
Sequence of Peroxisome proliferator-activated receptor gamma (Homo sapiens) (P37231 whole entry, looked up): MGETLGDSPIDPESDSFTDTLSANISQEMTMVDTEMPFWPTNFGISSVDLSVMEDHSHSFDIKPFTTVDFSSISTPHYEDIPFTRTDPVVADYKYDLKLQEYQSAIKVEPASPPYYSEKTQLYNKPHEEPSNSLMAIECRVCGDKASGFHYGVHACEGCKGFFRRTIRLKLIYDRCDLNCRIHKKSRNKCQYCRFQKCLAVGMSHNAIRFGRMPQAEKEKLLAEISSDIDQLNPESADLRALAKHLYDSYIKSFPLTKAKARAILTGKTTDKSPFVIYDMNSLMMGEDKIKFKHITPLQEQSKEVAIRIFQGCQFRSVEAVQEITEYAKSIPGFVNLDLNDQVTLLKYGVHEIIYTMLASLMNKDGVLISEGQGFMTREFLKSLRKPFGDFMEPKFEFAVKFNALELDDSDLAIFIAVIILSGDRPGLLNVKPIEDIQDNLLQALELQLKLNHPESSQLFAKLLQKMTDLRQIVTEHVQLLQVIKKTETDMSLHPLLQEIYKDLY

The target of experiment [15] is Peroxisome proliferator-activated receptor delta (Homo sapiens) (UniProt Q03181). Put plainly: qHTS assay to identify small molecule antagonists of the peroxisome proliferator-activated receptor delta (PPARd) signaling pathway (AID 743215; active means well fitted inhibition curve with a large enough effect in the signal ratio in the repeat runs, not every such curve was filed as active; the % refers to the signal ratio;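 further: cells stimulated with agonist L165041 at 300 nM final during compound exposure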; further: potency means the concentration at half of the fitted maximal effect). The gist of the method: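 Fluorescence from cleaved LiveBLAzer B/G FRET substrate (2 h, room temperature) reports PPARd-driven beta-lactamase in HEK293H UAS-bla cells. Cells had been treated 17 h at 37 C with compound plus 300 nM final L165041.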

Experiment [16] addresses Bile acid receptor (Homo sapiens) (UniProt Q96RI1). In words: qHTS assay to identify small molecule antagonists of the farnesoid-X-receptor (FXR) signaling pathway (AID 743217; active means well fitted inhibition curve with a large enough effect in the signal ratio in the repeat runs, not every such curve was filed as active; the % refers to the signal ratio). The gist of the method:
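FRET fluorescence after 2 h room-temperature LiveBLAzer loading gives the readout. Prior step: FXR-bla HEK 293T cells, seeded and incubated 5 h, received test compounds plus 50 uM final CDCA for 16 h at 37 °C.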

Experiment [17] shares this target. Put plainly: qHTS assay to identify small molecule agonists of the farnesoid-X-receptor (FXR) signaling pathway (AID 743220; active means well fitted activation curve with a large enough effect in the signal ratio in the repeat runs, not every such curve was filed as active; the % refers to the signal ratio). The gist of the method: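 FXR-UAS-bla HEK 293T cells carrying a UAS-driven beta-lactamase reporter were plated for 5 h at 37C/5% CO2, then exposed to DMSO-dissolved Tox21 10K compounds for 16 h at 37C. A LiveBLAzer B/G FRET substrate was loaded for 2 h at room temperature before fluorescence reading.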

Experiment [18] concerns the target Vitamin D3 receptor (Homo sapiens) (UniProt P11473). Put plainly: qHTS assay to identify small molecule antagonists of the vitamin D receptor (VDR) signaling pathway (AID 743223; active means well fitted inhibition curve with a large enough effect in the signal ratio in the repeat runs, not every such curve was filed as active; the % refers to the signal ratio; further: potency means the concentration at half of the fitted maximal effect). The gist of the method:
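Antagonist mode: compound added to VDR-bla cells alongside agonist 1alpha,25-dihydroxyvitamin D3 (3 nM final), incubation 16 h at 37C. Read-out is LiveBLAzer FRET fluorescence, 2 h at room temperature.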

Experiment [19] deals with Peroxisome proliferator-activated receptor gamma (Homo sapiens) (UniProt P37231). Put plainly: qHTS assay to identify small molecule antagonists of the peroxisome proliferator-activated receptor gamma (PPARg) signaling pathway (AID 743191; calls by dose curve; further: nearly all actives have a fitted effect of over 30% in size; further: potency means the concentration at half of the fitted maximal effect). The procedure, abridged:
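Beta-lactamase reporter under UAS control in HEK293H PPARg-bla cells; compound treatment 17 h at 37C. Read-out: fluorescence intensity after 1 h room-temperature incubation with LiveBLAzer B/G FRET substrate.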

In experiment [20] the target is Vitamin D3 receptor (Homo sapiens) (UniProt P11473). In words: qHTS assay to identify small molecule agonists of the vitamin D receptor (VDR) signaling pathway (AID 743222; calls by dose curve). The gist of the method: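 Following 4 h attachment at 37C, VDR-bla cells (2,000 per well) received DMSO-dissolved compounds or controls. After 16 h incubation, LiveBLAzer B/G FRET substrate was added and fluorescence read 2 h later at room temperature.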
Sequence of Vitamin D3 receptor (Homo sapiens) (P11473 whole entry, looked up): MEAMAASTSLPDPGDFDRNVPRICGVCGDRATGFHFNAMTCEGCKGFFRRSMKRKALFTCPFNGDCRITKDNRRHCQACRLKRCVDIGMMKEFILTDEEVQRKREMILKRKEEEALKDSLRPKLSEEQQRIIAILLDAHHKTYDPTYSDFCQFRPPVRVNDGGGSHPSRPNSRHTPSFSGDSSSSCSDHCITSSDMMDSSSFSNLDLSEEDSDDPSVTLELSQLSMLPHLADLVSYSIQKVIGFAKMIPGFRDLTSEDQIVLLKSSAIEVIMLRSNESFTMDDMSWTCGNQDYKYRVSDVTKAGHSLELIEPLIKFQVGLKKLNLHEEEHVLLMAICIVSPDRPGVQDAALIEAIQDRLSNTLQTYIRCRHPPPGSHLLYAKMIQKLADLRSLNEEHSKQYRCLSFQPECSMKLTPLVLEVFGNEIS

Sequence of Aryl hydrocarbon receptor (Homo sapiens) (P35869 whole entry, looked up): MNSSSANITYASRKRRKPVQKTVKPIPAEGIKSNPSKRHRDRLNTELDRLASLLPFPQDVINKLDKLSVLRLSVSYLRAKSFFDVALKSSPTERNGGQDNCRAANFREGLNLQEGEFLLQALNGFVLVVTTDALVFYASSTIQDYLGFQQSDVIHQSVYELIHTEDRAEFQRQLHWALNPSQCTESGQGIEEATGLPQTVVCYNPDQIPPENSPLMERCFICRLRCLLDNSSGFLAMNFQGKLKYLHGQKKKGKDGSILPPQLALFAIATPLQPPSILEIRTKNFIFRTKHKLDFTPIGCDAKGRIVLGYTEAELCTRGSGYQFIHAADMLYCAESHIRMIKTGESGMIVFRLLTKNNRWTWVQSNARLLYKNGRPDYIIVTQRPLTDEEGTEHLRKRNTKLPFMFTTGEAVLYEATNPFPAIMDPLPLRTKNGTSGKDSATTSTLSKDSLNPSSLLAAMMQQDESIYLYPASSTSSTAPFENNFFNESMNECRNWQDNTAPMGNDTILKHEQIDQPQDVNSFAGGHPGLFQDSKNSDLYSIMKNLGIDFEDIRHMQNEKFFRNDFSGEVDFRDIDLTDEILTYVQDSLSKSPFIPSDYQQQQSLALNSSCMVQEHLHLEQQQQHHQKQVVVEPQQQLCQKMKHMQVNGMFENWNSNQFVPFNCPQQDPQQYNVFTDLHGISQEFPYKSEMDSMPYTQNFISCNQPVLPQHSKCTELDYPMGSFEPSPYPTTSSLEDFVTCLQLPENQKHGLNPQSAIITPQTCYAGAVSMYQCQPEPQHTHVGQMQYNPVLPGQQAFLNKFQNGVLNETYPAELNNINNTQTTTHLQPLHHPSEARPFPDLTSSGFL
Sequence of Bile acid receptor (Homo sapiens) (Q96RI1 whole entry, looked up): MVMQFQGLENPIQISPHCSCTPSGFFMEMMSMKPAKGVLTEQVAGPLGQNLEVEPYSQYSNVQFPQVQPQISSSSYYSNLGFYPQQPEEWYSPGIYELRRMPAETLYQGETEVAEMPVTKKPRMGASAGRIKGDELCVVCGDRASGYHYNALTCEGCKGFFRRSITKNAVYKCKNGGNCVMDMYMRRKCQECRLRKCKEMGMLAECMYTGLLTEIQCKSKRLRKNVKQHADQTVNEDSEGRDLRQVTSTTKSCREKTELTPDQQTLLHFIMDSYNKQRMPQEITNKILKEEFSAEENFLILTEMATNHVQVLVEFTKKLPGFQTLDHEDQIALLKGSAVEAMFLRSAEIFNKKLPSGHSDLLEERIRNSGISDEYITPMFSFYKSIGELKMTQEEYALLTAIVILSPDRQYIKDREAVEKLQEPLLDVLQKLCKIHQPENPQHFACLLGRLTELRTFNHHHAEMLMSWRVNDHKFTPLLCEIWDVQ

Regarding `COc1ccc(CN(CCN(C)C)c2ccccn2)cc1`, the Potency entry in [1], in [2], in experiment [3], in [4], in experiment [5] and in experiment [6] was “inactive” throughout. The Potency result in [7], in experiment [9], in experiment [10], in experiment [11], in experiment [12] and in [13] was “inactive” in each case. Moreover, the result in [8] was inactive.

For the molecule `Nc1c(N=Nc2ccc(-c3ccc(N=Nc4cc(S(=O)(=O)O)c5ccccc5c4N)cc3)cc2)cc(S(=O)(=O)O)c2ccccc12`, the Potency in [1] was 13.3 µM (active) and 4.32 µM (active); in experiment [2], 23.7 µM (active) and 24.3 µM (active); in [3], 21.1 µM (active) and 9.68 µM (active). Also, the Potency entry in experiment [14], in experiment [4], in experiment [7], in experiment [9], in experiment [10] and in experiment [11] was “inactive” throughout. Also, the Potency result in [15], in experiment [16], in experiment [12], in [13] and in experiment [18] was “inactive” each time. The molecule was called inactive in experiment [8] and in experiment [17].

On to `CC(=O)CCC(=O)O`, for which the Potency entry in experiment [1], in experiment [2], in [3], in experiment [14], in [19] and in experiment [4] was “inactive” in each case. Also, the Potency entry in experiment [5], in experiment [6], in experiment [7], in [9], in experiment [11] and in [12] was “inactive” throughout. Besides, the Potency result in [13], in experiment [20] and in experiment [18] was “inactive” each time.

`CCCCCCc1ccc(O)cc1O`: the Potency entry in experiment [2], in [3], in [14], in [4], in [6] and in [7] was “inactive” throughout. Besides, the Potency entry in experiment [11], in experiment [12], in experiment [13], in experiment [20] and in experiment [18] was “inactive” each time. For the same molecule, the Potency in experiment [19] was 11.9 µM (active); in [5], 24.4 µM (active) and 26.6 µM (active); in experiment [9] it was 43.8 µM (active) and inactive. In addition, the outcome in experiment [8] was inactive.

Regarding `COc1cccc(O)c1O`, in [2], the Potency was 31.8 µM (active). Also, the Potency entry in experiment [4], in experiment [6], in experiment [9], in experiment [10], in experiment [11] and in experiment [15] was “inactive” each time. In addition, the Potency entry in experiment [12], in [13] and in experiment [18] was “inactive” throughout.

For the molecule `CC(C)NCC(O)c1ccc(O)c(O)c1` (stereo not given), the Potency result in experiment [1], in experiment [2], in [3], in experiment [4], in experiment [5] and in experiment [6] was “inactive” throughout. In addition, the Potency result in experiment [7], in [9], in [11], in experiment [12], in experiment [13] and in experiment [20] was “inactive” throughout. Moreover, the Potency entry in experiment [18] was “inactive”.

Consider `CCCCCCCCCCCC[N+](C)(C)Cc1ccccc1`, for which the Potency result in experiment [1] is “inactive and 67.3 µM (active)”; in experiment [3] it was 59.2 µM (active); in [4] it was 17 µM (active) and 15 µM (active) and 26.6 µM (active); in experiment [6] it was 26.8 µM (active) and 29.7 µM (active); in [7], 34 µM (active) and 18.9 µM (active) and 16.8 µM (active); in experiment [9] it was 27 µM (active) and 18.9 µM (active) and 23.7 µM (active). In addition, the Potency is 19.1 µM (active) and 18.9 µM (active) and 15 µM (active) in experiment [11]; 26.6 µM (active) in experiment [15]; 17 µM (active) and 21.2 µM (active) in experiment [12]; 53.9 µM (active) and 59.7 µM (active) and 29.8 µM (active) in experiment [13]; 42.8 µM (active) and 53.2 µM (active) in experiment [18]. The Potency entry in experiment [2] and in [20] was “inactive” in each case.
